RTF Ca sens act: cardiac RTF calcium sensitization; P19429+P45379; IANBD-labeled TnC RTF fluorescence at EC20 calcium; 0% EC20 calcium, 100% full calcium; activation, % at 7.2 µM; actives 0.24% (n = 340,000); AID 493008;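 active = activation above the mean over all tested compounds plus 3 SD, cut at about 30% in these data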;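 also: rise in fluorescence read as greater calcium sensitivity of cardiac thin filaments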
IDE inh: cellular human IDE inhibition. P14735. inhibition, % at 5.59 µM. AID 434962. HEK cells, FAbetaB cleavage, fluorescence polarization. actives 0.41% (n = 320,000);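 active = percent inhibition above the average of all tested compounds plus 3 SD, set per screening campaign, cut at about 16% in these data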;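 also: IDE supplied by intact live HEK cells; FP after avidin binding of uncleaved biotin substrate so inhibition keeps polarization high; 0% = DMSO wells and 100% = 60 µM reference IDE inhibitor Ii1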
Cardiac RTF inh: cardiac RTF calcium desensitization; P19429+P45379; IANBD-labeled cardiac RTF, Ca2+ fluorescence; inhibition, % at 7.15 µM; actives 0.12% (n = 340,000); AID 493244;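 active = inhibition above the mean inhibition of all tested compounds plus 3 SD, cut at about 17% in these data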;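 also: assay run at fixed EC70 calcium of 1.6 mM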
Keap1-Nrf2 PPI: disrupts human Keap1 binding to Nrf2 peptide | actives 0.15% (n = 340,000) | Q14145 | inhibition, % at 9.4 µM | Keap1 Kelch-Nrf2 peptide fluorescence polarization, 1536-well; in the data active = inhibition above about 12%; inconclusive = no clear call, values can overlap the other calls; inactive = below about 7.3%;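 also: human Keap1 Kelch domain with fluorescein labeled Nrf2 9mer peptide probe; 0% = neutral control wells and 100% = peptide positive control; higher means more block of Keap1 binding to Nrf2 peptide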
Target sequence (Q14145 whole entry, looked up, the tested form may be a part): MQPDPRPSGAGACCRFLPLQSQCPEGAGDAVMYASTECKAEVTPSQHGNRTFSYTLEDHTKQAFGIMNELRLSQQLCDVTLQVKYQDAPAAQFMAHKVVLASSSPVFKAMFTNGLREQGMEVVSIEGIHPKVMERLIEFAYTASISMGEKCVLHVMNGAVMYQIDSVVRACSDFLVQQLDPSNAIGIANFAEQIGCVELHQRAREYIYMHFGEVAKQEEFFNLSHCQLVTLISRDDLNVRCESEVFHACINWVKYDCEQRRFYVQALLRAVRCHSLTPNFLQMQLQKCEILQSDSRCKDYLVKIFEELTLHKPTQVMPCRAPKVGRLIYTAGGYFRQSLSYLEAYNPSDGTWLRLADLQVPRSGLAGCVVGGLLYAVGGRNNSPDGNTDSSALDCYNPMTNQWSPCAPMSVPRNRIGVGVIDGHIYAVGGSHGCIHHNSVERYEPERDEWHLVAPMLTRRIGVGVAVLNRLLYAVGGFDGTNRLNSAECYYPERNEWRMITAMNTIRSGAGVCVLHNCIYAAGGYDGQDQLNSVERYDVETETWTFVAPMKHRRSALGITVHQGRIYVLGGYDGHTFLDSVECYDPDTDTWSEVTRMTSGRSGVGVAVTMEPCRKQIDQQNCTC
C-LANA FP: blocks KSHV LANA C-terminal domain binding to DNA; MBP-C-LANA/FAM-LBS DNA binding, fluorescence polarization; inhibition, % at 9 µM; actives 0.078% (n = 340,000); AID 504423;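 active = highest replicate inhibition at or above 60% at 9 µM, even if other replicates fall short; inactive = all replicates below 60% inhibition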;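 also: 0% = neutral control wells and 100% = 4 µM acridine orange control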
IDE cell activ: IDE (human) activation, cell-based; P14735; actives 0.073% (n = 340,000); activation, % at 5.96 µM; HEK cells, FAbeta-B cleavage, fluorescence polarization; 0% vehicle, 100% cell-free pure enzyme wells; AID 493087;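 active = activation above the mean of all tested compounds plus 3 SD, set per screening campaign, cut at about 17% in these data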
* = called active by the depositor; ? = inconclusive; . = no result shown; ! = not active in a repeat. Rows were chosen to be rich in hits. Some 0.81% of all compounds tested hit in one or more screens of this group.

SMILES	RTF Ca sens act	IDE inh	Cardiac RTF inh	Keap1-Nrf2 PPI	C-LANA FP	IDE cell activ
CC(=O)Nc1ccc(NC(=O)C(C)OC(=O)/C(C#N)=C/c2ccc(N(C)C)cc2)cc1 (stereo not drawn)	80*	10	-118	-2	6	-35
O=C(Nc1ccc(N2CCN(c3ncccc3C(F)(F)F)CC2)nc1)c1cccs1	0	2	-3	6	4	3
Cc1cccc2[nH]c3c(N4CCC5(CC4)OCCO5)ncnc3c12	2	3	-5	-8	-1	-5
CN1CCCc2cc3c(C(F)(F)F)cc(=O)oc3nc21	38*	3	-58	?	-21	10
CCCCCCc1cc2cc(-c3nnc(-c4ccccc4OC)o3)c(=O)oc2cc1O	-1	48*	-11	-9	-1	5
CCCCCN1C=CC=C/C1=C\C=C(C#N)C#N	.	16	.	.	.	.
COc1ccc(/C=C2\SC(=S)N(CC3CCCO3)C2=O)cc1 (stereo not drawn)	7	-2	3	-3	-1	2
Cc1ccc2nc(-c3ccc(NC(=O)CN4CCN(C(=O)c5ccco5)CC4)cc3)sc2c1	-2	18*	-6	-6	-1	-8
O=C(CCSCc1ccc(Cl)cc1)NCc1cccs1	-3	2	18*	0	1	3
Fc1ccc2[nH]c3c(NCCN4CCOCC4)ncnc3c2c1	-5	3	3	-2	-1	-1
COc1ccc(/C=N\NC(=O)c2ccc(-c3ccccc3)cc2)c(OC)c1OC	1	.	-1	1	1	-2
C=Cc1c(C)c2cc3[nH]c(cc4nc(cc5nc(cc1[nH]2)C(C)=C5CCC(=O)O)C(CCC(=O)O)=C4C)c(C)c3C=C	-11	3	55*!	1	64*	7
CC(C)c1cc(C(=O)N2CCCC(N3CCN(c4ccccc4F)CC3)C2)nc(N)n1 (stereo not drawn)	2	2	-11	6	0	3
CC1(C)CCN2CCC(C)(C)c3c(O)ccc1c32	85*	11	-167	-16	28	-15
CN(C)CC(C)(C)CNC(=O)C1CCN(Cc2ccccc2O)CC1	3	6	-9	-3	1	1
Cc1c(-c2ccc(O)cc2)nc2nc(-c3ccccc3)c(-c3ccccc3)nn12	.	92*	.	.	.	.
Cc1ccc(-c2csc(SCC(=O)c3c(N)n(C4CC4)c(=O)[nH]c3=O)n2)cc1	1	.	-9	-3	1	-6
CCCNC(=O)C(Cc1ccc(Br)cc1)NC(=O)c1ccc(C#N)cc1 (stereo not drawn)	-4	2	-17	-3	-1	0
CC1(C)CC(=O)C2=C(C1)OC(N)=C(C#N)C21CCN(Cc2ccccc2)CC1	32*	1	-24	1	10	2
O=C1c2cccc3c([N+](=O)[O-])ccc(c23)C(=O)N1c1ccccn1	-2	2	4	-2	1	-8
CN(c1ccccc1)S(=O)(=O)c1cccc(NC(=O)COc2cccc([N+](=O)[O-])c2)c1	3	4	-11	-2	-1	18*
COC(=O)c1c(=O)n(O)c2ccc(OC)cc2[n+]1[O-]	44*	0	-54	24*	48	-3
NC(=O)c1nsc(C(=O)N(CC(=O)NC2CCCCC2)Cc2ccc(F)cc2)c1N	-4	0	-12	-1	0	3
Cc1ccc(C)c(C(=O)CSc2nc(N)cc(=O)[nH]2)c1	-3	-1	-12	2	2	-3
N#C/C(=C/c1ccc(N2CCCCCC2)o1)c1ccc(Cl)cc1	36*	0	-42	-5	-1	-17
SMILES	RTF Ca sens act	IDE inh	Cardiac RTF inh	Keap1-Nrf2 PPI	C-LANA FP	IDE cell activ
Cc1ccc(N(CC(=O)N/N=C/c2cccs2)S(C)(=O)=O)cc1	-2	1	6	0	0	5
COc1cc(NC(=O)N2CCNC2=O)cc(C(=O)Nc2cccc(C(F)(F)F)c2)c1	1	2	-5	1	-1	38*
CC[C@@H](C)[C@H](CNC)NC[C@@H](Cc1cccc2ccccc12)NCCc1cccc(C(F)(F)F)c1	0	5	9	3	2	29*
COc1ccccc1N1CCN(c2ccc([N+](=O)[O-])cc2Cl)CC1	16	2	5	-3	-1	3
O=C(COc1ccc(Br)cc1CNC1CCCC1)Nc1ccccc1	2	0	-2	-4	0	0
Cc1cc(C)nc(SCC(=O)NC(=O)c2ccccc2O)n1	39*	2	-6	-28	1	-4
COc1ccccc1-c1nc2cc3ccccc3cc2nc1-c1ccccc1	2	1	-7	4	-1	6

Bioassay records from PubChem.
